Results filed as inconclusive are left out. Activity calls are given as the source filed them. Unless noted, the call rests on the fitted dose curve.
Legend:
[1] = qHTS for Inhibitors of the Functional Ribonucleoprotein Complex (vRNP) of Lassa (LASV) Arenavirus: LASV Primary Screen - GLuc reporter signal (AID 1347082; calls by dose curve; tested in HEK293 reporter line; further: nearly all actives have a fitted effect of over 60% in size)
[2] = qHTS for Inhibitors of the Functional Ribonucleoprotein Complex (vRNP) of Lassa (LASV) Arenavirus: Viability assay - alamar blue signal for LASV Primary Screen (AID 1347083; calls by dose curve; tested in HEK293 reporter line; further: nearly all actives have a fitted effect of over 80% in size)
[3] = qHTS for Inhibitors of the Functional Ribonucleoprotein Complex (vRNP) of Lymphocytic Choriomeningitis Arenaviruses (LCMV): Viability assay - alamar blue signal for LCMV Primary Screen (AID 1347085; calls by dose curve; tested in HEK293 reporter line; further: nearly all actives have a fitted effect of over 80% in size)
[4] = molecular target: Nucleoprotein (Lymphocytic choriomeningitis virus (strain Armstrong)) (UniProt P09992); assay: qHTS for Inhibitors of the Functional Ribonucleoprotein Complex (vRNP) of Lymphocytic Choriomeningitis Arenaviruses (LCMV): LCMV Primary Screen - GLuc reporter signal (AID 1347086); further: nearly all actives have a fitted effect of over 70% in size
Chain of Nucleoprotein (Lymphocytic choriomeningitis virus (strain Armstrong)) (P09992 whole entry, looked up): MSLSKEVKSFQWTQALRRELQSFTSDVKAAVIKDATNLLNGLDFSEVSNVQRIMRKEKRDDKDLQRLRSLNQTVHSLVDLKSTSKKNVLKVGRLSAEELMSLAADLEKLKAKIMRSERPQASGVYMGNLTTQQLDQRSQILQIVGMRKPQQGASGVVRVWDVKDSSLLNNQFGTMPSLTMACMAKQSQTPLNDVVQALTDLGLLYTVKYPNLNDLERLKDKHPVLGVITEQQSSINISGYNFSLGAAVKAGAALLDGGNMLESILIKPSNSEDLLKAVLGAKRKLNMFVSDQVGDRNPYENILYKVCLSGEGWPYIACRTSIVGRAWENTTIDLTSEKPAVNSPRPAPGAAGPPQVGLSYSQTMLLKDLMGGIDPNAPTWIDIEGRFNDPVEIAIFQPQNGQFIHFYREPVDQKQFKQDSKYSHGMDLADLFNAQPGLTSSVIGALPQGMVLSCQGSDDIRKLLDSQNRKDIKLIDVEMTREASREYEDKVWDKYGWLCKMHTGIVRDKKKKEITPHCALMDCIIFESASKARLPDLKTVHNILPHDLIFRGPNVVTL

Measured: Potency
Further: series mostly up to about 57 µM.

CCCOC(=O)c1ccc(N)cc1
inactive: all assays above

CC1=C(C(=O)O)N2C(=O)[C@@H](NC(=O)[C@H](N)C3=CCC=CC3)[C@H]2SC1
inactive: all assays above

CC(=O)Oc1ccc(C(c2ccc(OC(C)=O)cc2)c2ccccn2)cc1
inactive: all assays above

CC(C)[C@@H]1CC[C@@H](C)CC1=O
inactive: all assays above

CN1CCC(OC(c2ccccc2)c2ccccc2)CC1
inactive: all assays above

Cc1ccc(C(=O)Oc2ccc(C(O)CNC(C)(C)C)cc2OC(=O)c2ccc(C)cc2)cc1 (configuration not stated)
inactive: all assays above

Nc1nc2ncc(CNc3ccc(C(=O)N[C@@H](CCC(=O)O)C(=O)O)cc3)nc2c(=O)[nH]1
inactive: all assays above

CN1CCN(c2cc3c(cc2F)c(=O)c(C(=O)O)cn3-c2ccc(F)cc2)CC1
inactive: all assays above

O=c1oc2c(O)c(O)cc3c(=O)oc4c(O)c(O)cc1c4c23
inactive: all assays above

CN(C)CCOc1ccccc1Cc1ccccc1
inactive: all assays above

COc1cc(NS(=O)(=O)c2ccc(N)cc2)ncn1
inactive: all assays above

C[C@H](O)C(=O)Nc1c(I)c(C(=O)NC(CO)CO)c(I)c(C(=O)NC(CO)CO)c1I
inactive: all assays above

CC(=O)OCC(=O)[C@@]12N=C(C)O[C@@H]1C[C@H]1[C@@H]3CCC4=CC(=O)C=C[C@]4(C)[C@H]3[C@@H](O)C[C@@]12C
inactive: all assays above

Cn1cc(C(=O)[C@@H]2CCc3nc[nH]c3C2)c2ccccc21
inactive: all assays above

CCc1oc2ccccc2c1C(=O)c1cc(Br)c(O)c(Br)c1
inactive: all assays above

CN(Cc1cc(Br)cc(Br)c1N)C1CCCCC1
inactive: all assays above

O=C(O)CP(=O)(O)O
inactive: all assays above

C[C@]12CCC(=O)C=C1C=C[C@@H]1[C@@H]2CC[C@@]2(C)[C@H]1CC[C@@]21CCC(=O)O1
inactive: all assays above

C#C[C@]1(OC(C)=O)CC[C@H]2[C@@H]3CCC4=C[C@@H](OC(C)=O)CC[C@@H]4[C@H]3CC[C@@]21C
inactive: all assays above

C[C@H](CCC(=O)O)[C@H]1CC[C@H]2[C@@H]3C(=O)C[C@@H]4CC(=O)CC[C@]4(C)[C@H]3CC(=O)[C@]12C
inactive: all assays above

CCN(CC)CCOC(=O)C(c1ccccc1)C1CCCCC1 (configuration not stated)
inactive: all assays above

CCOC(CN1CCN(CC(C)C(=O)c2ccccc2)CC1)c1ccccc1 (configuration not stated)
inactive: all assays above

Cc1cc(O)c(C)c(C)c1O
inactive: all assays above

CC1CC(OC(=O)C(O)c2ccccc2)CC(C)(C)N1C (configuration not stated)
inactive: all assays above

CCOC(=O)[C@H](CCc1ccccc1)N[C@H]1CS[C@H](c2cccs2)CN(CC(=O)O)C1=O
inactive: all assays above

Cc1[nH]c(C)c(Cl)c(=O)c1Cl
inactive: all assays above

C/C=C/C(=O)N(CC)c1ccccc1C
inactive: all assays above

C[N+]1(C)CCC(=C(c2ccccc2)c2ccccc2)CC1
inactive: all assays above

Cc1nc2sccn2c(=O)c1CCN1CCC(=C(c2ccc(F)cc2)c2ccc(F)cc2)CC1
inactive: all assays above

CCCCCCCCCCCCCCC[C@H](O)[C@@H](N)CO
inactive: all assays above

CC1CCCCN1CCCOC(=O)c1ccc(OC2CCCCC2)cc1 (configuration not stated)
inactive: all assays above

C=CCc1cc(OC)c(O)c(C(=O)NCCO)c1
inactive: all assays above

O=C1CC2(CCCC2)CC(=O)N1CCCCN1CCN(c2ncccn2)CC1
inactive: all assays above

Reference: PubChem BioAssay (NCATS)
